Results on 24 compounds are retold here after PubChem BioAssay (NCATS).

The structures appear in SMILES notation. Inconclusive results are not listed. Unmarked numbers belong to inactive results. Calls of active or inactive are those of the source. Calls come from the whole dose curve; as a rule, active = well fitted cell-killing curve with a large enough effect; inconclusive = small, poorly fitted or top-dose-only effect, or effect the other way; inactive = no such curve, though single readings can be large or run the other way.

A short description of experiment [1]: Viability qHTS for spleen associated tyrosine kinase inhibitor (SYKi) naive MV4-11 cells (AID 1963823). Note: nearly all actives have a fitted effect of over 40% in size. The method, boiled down: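 qHTS, SYK inhibitor-naive MV4-11; 500 cells/well; 72 hr compound exposure, 37 C; CellTiter-Glo added, 10 min RT; luminescence read.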
In general terms: Quantitative high-throughput screening tests each substance at several concentrations.

Experiment [2] is described as follows: Viability qHTS for spleen associated tyrosine kinase inhibitor (SYKi) drug resistant MV4-11 cells (AID 1963824). Note: nearly all actives have a fitted effect of over 35% in size. The method, boiled down: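 SYK-inhibitor-resistant MV4-11 AML cells were seeded at 500 per well onto compound and cultured 72 hours (37 °C, 5% CO2). CellTiter-Glo was then added, and after 10 min at room temperature, luminescence gave viability.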
Potency is the fitted concentration of half-maximal effect.

As to `COc1cc2c(c(OC)c1O)C(c1ccc(O)cc1)C1C(=O)OC3C(COC(=O)C1=C2)OC(CO)(OC1OC(COC(=O)/C=C/c2ccc(OC4OC(C)C(O)C(O)C4O)cc2)C(O)C(O)C1O)C3O` (stereo not drawn), in experiment [1], the viability (% of control) is 95.6% [at 9.25 µM]. Moreover, the viability, % of control in experiment [2] was 81.2% [at 9.25 µM].
In the case of `CNC(=O)c1ccc2cc([C@@]3(O)CCn4cncc43)ccc2c1`, the Potency result in experiment [1] and in experiment [2] was “inactive” each time.
`CC1=CC(=O)CC(C)(C)C1CCC(C)OC1OC(COC(=O)c2cc(O)c(O)c(O)c2)C(O)C(O)C1O` (stereo not drawn): the Potency entry in experiment [1] and in experiment [2] was “inactive” throughout.
Take `C=C1CCC2C(C)(C(=O)O)CC(O)CC2(C)C1CC/C(C)=C/C(=O)O` (stereo not drawn): the Potency entry in experiment [1] and in experiment [2] was “inactive” throughout.
As to `CN(CC(=O)N(Cc1ccc(C2CCCCC2)cc1)c1ccc(C(=O)O)cc1)S(=O)(=O)c1c(F)c(F)c(F)c(F)c1F`, the results for the Potency in experiment [1] and in experiment [2] were 1840 nM (active) and 1030 nM (active), respectively.
On the same counts, the results for `CC1CCC2C(C(=O)O)=COC(O[C@@H]3O[C@H](CO)[C@@H](O)[C@H](O)[C@H]3O)C12` (stereo partly drawn) are “inactive” and 16100 nM (active).
Consider `CNC(=O)c1ccccc1Nc1nc(Nc2ccc3c(c2OC)CCCC(N2CCN(CCO)CC2)C3)ncc1Cl` (stereo not drawn), for which the Potency in experiment [1] is 366 nM (active); in experiment [2] it was 731 nM (active).
On the same counts, the results for `Cc1cn(-c2cc(NC(=O)c3ccc(C)c(Nc4nccc(-c5cnccn5)n4)c3)cc(C(F)(F)F)c2)cn1` are “inactive” and “inactive”.
For `O=C(/C=C/c1ccc(O)cc1)OC1[C@H](O)CC(O)(C(=O)O)C[C@H]1O` (stereo partly drawn), in that order: “inactive” and “inactive”.
For `CC1(C)CCC2(CC1)N[C@@H](C(=O)N[C@@H]1CC[C@@H](C(N)=O)OC1)[C@H](c1ccnc(Cl)c1F)[C@]21C(=O)Nc2cc(Cl)ccc21`, in that order: 16000 nM (active) and 5680 nM (active).
On to `CC(C)CC[C@@H](O)[C@](C)(O)[C@H]1CC[C@@]2(O)C3=CC(=O)[C@@H]4C[C@@H](O)[C@@H](O)C[C@]4(C)[C@H]3CC[C@]12C`, for which the Potency result in experiment [1] and in experiment [2] was “inactive” each time.
In the case of `CC1(C=O)CC[C@]2(C(=O)O[C@@H]3O[C@H](CO)[C@@H](O)[C@H](O)[C@H]3O)CC[C@]3(C)C(=CCC4[C@@]5(C)C[C@H](O)[C@H](O[C@@H]6OC[C@@H](O)[C@H](O)[C@H]6O)[C@@](C)(CO)C5CC[C@]43C)C2C1` (stereo partly drawn), in experiment [1], the viability (% of control) was 95.5% [at 9.25 µM]. Moreover, the viability, % of control in experiment [2] is 103% [at 9.25 µM].
For `CC1CCC2C(C)(C)[C@H](O)CC[C@]2(C)C12Cc1c(O)cc3c(c1O2)CN(C(CCC(=O)O)C(=O)O)C3=O` (stereo partly drawn), the Potency result in experiment [1] and in experiment [2] was “inactive” throughout.
As for `COc1cc(O)c2c(c1Cl)CC(C)OC2=O` (stereo not drawn), the Potency entry in experiment [1] and in experiment [2] was “inactive” throughout.
For the compound `COC1CC(O[C@H]2CC[C@@]3(C)C(CCC4C3[C@H](OC(C)=O)[C@@H](OC(=O)/C=C/c3ccccc3)[C@]3(C)C(C(C)=O)CC[C@]43O)C2)OC(C)C1OC1CC(OC)C(OC2CC(OC)C(OC3OC(C)C(OC4OC(CO)C(O)C(O)C4O)C(OC)C3O)C(C)O2)C(C)O1` (stereo partly drawn), the viability (% of control) in experiment [1] is 48.3% [at 9.25 µM]. In experiment [2], the viability, % of control is 45.7% [at 9.25 µM].
Consider `COc1c2ccoc2nc2c(OC)c(O[C@@H]3O[C@@H](C)[C@H](O)[C@@H](O[C@@H]4O[C@H](CO)[C@@H](O)[C@H](O)[C@H]4O)[C@H]3OC(C)=O)ccc12`, for which the Potency entry in experiment [1] and in experiment [2] was “inactive” each time.
On to `CC1OC(O[C@H]2CC[C@@]3(C)C(CC[C@]4(C)C3CC=C3C5CC(C)(C)CC[C@]5(C(=O)OC5OC(CO)C(OC6OCC(OC7OCC(O)C(O)C7O)C(O)C6O)C(O)C5O)CC[C@]34C)C2(C)C)C(O)C(O)C1OC1OC(CO)C(O)C(OC2OC(CO)C(O)C(O)C2O)C1O` (stereo partly drawn), for which the viability (% of control) in experiment [1] was 54.2% [at 9.25 µM]. In experiment [2], the viability, % of control was 62.2% [at 9.25 µM].
`NC1CCC(Nc2cc(-c3cccc(NCc4cccc(F)c4)n3)c(Cl)cn2)CC1` (stereo not drawn): the Potency in experiment [1] is 146 nM (active); in experiment [2] it was 116 nM (active).
On to `C#Cc1cnc2[nH]c(=O)n(C(CC)CC)c2n1`, for which the Potency entry in experiment [1] and in experiment [2] was “inactive” throughout.
Take `COC(=O)C1=COC(OC2OC(CO)C(O)C(O)C2O)C2C1C=CC2(O)CO` (stereo not drawn): the Potency result in experiment [1] and in experiment [2] was “inactive” in each case.
Consider `CC(c1c[nH]c2ccccc12)C(O)C(=O)O` (stereo not drawn), for which the Potency result in experiment [1] and in experiment [2] was “inactive” throughout.
Consider `Cc1c[nH]c2nccc(Oc3c(F)cc(Nc4cc(Cl)nc(N)n4)cc3F)c12`, for which the figures for the Potency in experiment [1] and in experiment [2] were 517 nM (active) and 731 nM (active), respectively.
On the same counts, the results for `CC1(C)C2CC(OC3OC(COC4OCC(O)(CO)C4O)C(O)C(O)C3O)C1(C)CC2O` (stereo not drawn) are “inactive” and “inactive”.
For `COC(=O)C1=CO[C@@H](O[C@@H]2O[C@H](CO[C@@H]3O[C@H](COC(=O)/C=C/c4cc(OC)c(O)c(OC)c4)[C@@H](O)[C@H](O)[C@H]3O)[C@@H](O)[C@H](O)[C@H]2O)[C@@H]2C(CO)=CC[C@H]12`, in that order: “inactive” and “inactive”.
